Source: PubChem BioAssay (NCI)
This is part of a sample that, as a whole, favours compounds with a hit. Of some 83,000 tested, about 20% had one in any assay.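 A percent growth of 40 corresponds to 60% growth inhibition; 0 means no net growth; -100 means all cells died. Active threshold: below 10.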 The source made the active and inactive calls.

Legend:
Experiment in all cases: NCI-60 one-dose screen, 48 h (100 = growth as untreated, 0 = no growth, -100 = all killed)
Conditions in all cases: 10 µM unless noted
SR leukemia = test system: SR leukemia
RPMI-8226 leukemia = test system: RPMI-8226 leukemia
OVCAR-8 ovarian = test system: OVCAR-8 ovarian
OVCAR-5 ovarian = test system: OVCAR-5 ovarian
OVCAR-4 ovarian = test system: OVCAR-4 ovarian
SK-OV-3 ovarian = test system: SK-OV-3 ovarian
IGROV1 ovarian = test system: IGROV1 ovarian
HS 578T breast = test system: HS 578T breast
NCI/ADR-RES ovarian = test system: NCI/ADR-RES ovarian
T-47D breast = test system: T-47D breast
BT-549 breast = test system: BT-549 breast
MDA-MB-435 melanoma = test system: MDA-MB-435 melanoma
SW-620 colon = test system: SW-620 colon
MCF7 breast = test system: MCF7 breast
HCT-116 colon = test system: HCT-116 colon
HCC-2998 colon = test system: HCC-2998 colon
KM12 colon = test system: KM12 colon
OVCAR-3 ovarian = test system: OVCAR-3 ovarian

Measured: growth

Cc1ccc(C(C)C)c(OCC(=O)O)c1
inactive: SR leukemia 109% | RPMI-8226 leukemia 107% | OVCAR-8 ovarian 101% | OVCAR-5 ovarian 98.7% | OVCAR-4 ovarian 112% | SK-OV-3 ovarian 108% | IGROV1 ovarian 109% | HS 578T breast 101% | NCI/ADR-RES ovarian 111% | T-47D breast 117% | BT-549 breast 112% | MDA-MB-435 melanoma 108% | SW-620 colon 96% | MCF7 breast 100% | HCT-116 colon 105% | HCC-2998 colon 106% | KM12 colon 108%

O=S1(=O)c2ccccc2Oc2ccccc21
inactive: SR leukemia 101% | RPMI-8226 leukemia 110% | OVCAR-8 ovarian 99.6% | OVCAR-5 ovarian 96.3% | OVCAR-4 ovarian 100% | SK-OV-3 ovarian 104% | IGROV1 ovarian 105% | OVCAR-3 ovarian 114% | NCI/ADR-RES ovarian 108% | BT-549 breast 113% | MDA-MB-435 melanoma 101% | SW-620 colon 95% | MCF7 breast 87.8% | HCT-116 colon 102% | HCC-2998 colon 106% | KM12 colon 109%

O=C(O)Cc1cccc2ccccc12
inactive: SR leukemia 94.5% | RPMI-8226 leukemia 104% | OVCAR-8 ovarian 110% | OVCAR-5 ovarian 102% | OVCAR-4 ovarian 122% | SK-OV-3 ovarian 103% | IGROV1 ovarian 112% | OVCAR-3 ovarian 111% | T-47D breast 103% | BT-549 breast 107% | MDA-MB-435 melanoma 104% | SW-620 colon 102% | HCT-116 colon 106% | HCC-2998 colon 95.9% | KM12 colon 107%

CCOC(=O)Nc1nccs1
inactive: SR leukemia 110% | RPMI-8226 leukemia 100% | OVCAR-8 ovarian 104% | OVCAR-5 ovarian 110% | OVCAR-4 ovarian 109% | SK-OV-3 ovarian 99.9% | IGROV1 ovarian 97.2% | HS 578T breast 98.7% | NCI/ADR-RES ovarian 112% | T-47D breast 94.8% | BT-549 breast 101% | MDA-MB-435 melanoma 111% | SW-620 colon 110% | MCF7 breast 101% | HCT-116 colon 104% | HCC-2998 colon 118% | KM12 colon 107%

Clc1ccc(/C=C/c2ccccn2)cc1
inactive: SR leukemia 98.2% | RPMI-8226 leukemia 45.5% | OVCAR-8 ovarian 105% | OVCAR-5 ovarian 112% | OVCAR-4 ovarian 62.3% | SK-OV-3 ovarian 104% | IGROV1 ovarian 87.2% | OVCAR-3 ovarian 98.4% | NCI/ADR-RES ovarian 98.8% | T-47D breast 44.1% | MDA-MB-435 melanoma 105% | SW-620 colon 84.2% | MCF7 breast 25.9% | HCT-116 colon 81.6% | HCC-2998 colon 111% | KM12 colon 89.8%

CC(C)C(=O)OCCOc1ccc(C(C)(C)C)cc1
inactive: SR leukemia 98.6% | RPMI-8226 leukemia 97.7% | OVCAR-8 ovarian 99.5% | OVCAR-5 ovarian 103% | OVCAR-4 ovarian 98.6% | SK-OV-3 ovarian 108% | IGROV1 ovarian 104% | HS 578T breast 93.9% | NCI/ADR-RES ovarian 100% | MDA-MB-435 melanoma 87.5% | SW-620 colon 92.2% | MCF7 breast 95.4% | HCT-116 colon 105% | HCC-2998 colon 111% | KM12 colon 93.3%

O=[N+]([O-])c1ccc2[nH]c(=S)n(/C=C(/c3ccc(Cl)cc3Cl)S(=O)(=O)Cc3ccc(Cl)cc3Cl)c2c1
inactive: SR leukemia 83.1% | RPMI-8226 leukemia 98.7% | OVCAR-8 ovarian 93.7% | OVCAR-5 ovarian 108% | OVCAR-4 ovarian 95.9% | SK-OV-3 ovarian 99.1% | IGROV1 ovarian 104% | HS 578T breast 106% | NCI/ADR-RES ovarian 100% | T-47D breast 90.2% | BT-549 breast 93.9% | MDA-MB-435 melanoma 103% | SW-620 colon 114% | MCF7 breast 87.8% | HCT-116 colon 82.8% | HCC-2998 colon 105% | KM12 colon 108%

Nc1cccc2cccc(O)c12
inactive: SR leukemia 58.5% | RPMI-8226 leukemia 85.5% | OVCAR-8 ovarian 86.7% | OVCAR-5 ovarian 103% | OVCAR-4 ovarian 83.1% | SK-OV-3 ovarian 100% | IGROV1 ovarian 76% | OVCAR-3 ovarian 87.1% | NCI/ADR-RES ovarian 95.5% | T-47D breast 102% | MDA-MB-435 melanoma 108% | SW-620 colon 67.4% | MCF7 breast 79.9% | HCT-116 colon 78.8% | HCC-2998 colon 95.8%

Cc1cc(C(=O)c2ccccc2)cc(C)c1O
inactive: SR leukemia 55.6% | RPMI-8226 leukemia 81.2% | OVCAR-8 ovarian 101% | OVCAR-5 ovarian 99.5% | OVCAR-4 ovarian 86.8% | SK-OV-3 ovarian 101% | IGROV1 ovarian 103% | OVCAR-3 ovarian 109% | NCI/ADR-RES ovarian 104% | T-47D breast 95.6% | MDA-MB-435 melanoma 101% | MCF7 breast 93.8% | HCT-116 colon 84.5% | HCC-2998 colon 102% | KM12 colon 99.6%

CC(=O)c1cccc(N(C)S(=O)(=O)c2ccc(C)cc2)c1
inactive: SR leukemia 44.7% | RPMI-8226 leukemia 102% | OVCAR-8 ovarian 101% | OVCAR-5 ovarian 90.7% | OVCAR-4 ovarian 87.7% | SK-OV-3 ovarian 109% | IGROV1 ovarian 82.5% | HS 578T breast 102% | NCI/ADR-RES ovarian 82.4% | T-47D breast 87.8% | BT-549 breast 82.8% | SW-620 colon 81.7% | MCF7 breast 60.5% | HCT-116 colon 94% | HCC-2998 colon 82.6% | KM12 colon 49.8%
active: MDA-MB-435 melanoma 8.55%
